The source made the active and inactive calls. Unless noted, how the calls were made is not given here.
Legend:
[1] = resazurin metabolic signal in HepG2 cells – cell-based, resazurin fluorescence, 24 h, PK04 Diversity Set, profiling panel (AID 1172); conditions: HepG2 viability, higher = more signal
[2] = budding yeast growth changes without added modifier – OD600, strain BY4716, 24 h, basal condition, primary screen (AID 1173); conditions: S. cerevisiae BY4716 growth, OD600, 24 h; higher = more signal, called active from +8 up or from −8 down
[3] = viability profiling in MM1S myeloma cells – cell-based, resazurin fluorescence, basal, 24 h, PK04 Diversity Set, profiling panel (AID 1174); conditions: higher = more signal, called active from +8 up or from −8 down;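 further: MM1S multiple myeloma cell line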
[4] = biological target: Dihydroorotate dehydrogenase (quinone), mitochondrial (Plasmodium falciparum (isolate 3D7)) (UniProt Q08210); experiment: inhibition of P. falciparum DHODH – biochemical, C-terminal His tag, absorbance 600 nm, primary screen (AID 1175); conditions: PfDHODH enzyme, DCIP absorbance 600 nm; higher = more signal, called active from +8 up or from −8 down;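 further: recombinant parasite enzyme with a five histidine tag at its C terminus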
Sequence of Dihydroorotate dehydrogenase (quinone), mitochondrial (Plasmodium falciparum (isolate 3D7)) (Q08210 whole entry, looked up): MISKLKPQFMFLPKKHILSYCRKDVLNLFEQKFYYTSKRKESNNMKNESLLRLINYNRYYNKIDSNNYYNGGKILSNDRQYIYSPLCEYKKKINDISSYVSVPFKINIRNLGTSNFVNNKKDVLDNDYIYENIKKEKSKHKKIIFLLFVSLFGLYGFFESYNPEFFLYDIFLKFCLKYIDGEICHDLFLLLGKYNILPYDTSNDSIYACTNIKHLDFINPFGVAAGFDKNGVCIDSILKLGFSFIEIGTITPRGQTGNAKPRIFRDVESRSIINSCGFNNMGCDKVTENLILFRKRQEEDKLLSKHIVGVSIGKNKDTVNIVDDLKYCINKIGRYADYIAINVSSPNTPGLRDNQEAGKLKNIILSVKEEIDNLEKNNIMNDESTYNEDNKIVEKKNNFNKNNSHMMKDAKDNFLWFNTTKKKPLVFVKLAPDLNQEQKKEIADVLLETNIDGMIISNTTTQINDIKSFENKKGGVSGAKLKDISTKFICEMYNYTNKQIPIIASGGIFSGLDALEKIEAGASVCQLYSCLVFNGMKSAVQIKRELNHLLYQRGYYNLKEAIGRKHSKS

[5] = inhibition of PAO1 biofilm formation – strain PAO1, LB-PBS medium, absorbance 600 nm, primary screen (AID 1176); conditions: P. aeruginosa PAO1 growth/biofilm, A600, 12 h; higher = more signal
[6] = growth modulation of vineyard yeast isolate – strain RM11-1a, OD600, basal, 24 h, primary screen (AID 1177);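 further: cultures grown under basal conditions with no added stressor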; conditions: S. cerevisiae RM11-1a growth, OD600, 24 h; higher = more signal, called active from +8 up or from −8 down
[7] = growth of efflux-deficient E. coli DRC39 – strain DRC39, OD650, 24 h, E. coli filamentation inducers, primary screen (AID 1178);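 further: growth measured as culture turbidity by optical density at 650 nm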; conditions: E. coli DRC39 acrAB, higher = more signal, called active from +8 up or from −8 down
[8] = growth of efflux-deficient E. coli DRC39 – strain DRC39, OD650, 48 h, E. coli filamentation inducers, primary screen (AID 1179);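 further: screen aims at cell division blockers that make cells filament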; conditions: E. coli DRC39 delta-acrAB growth, higher = more signal, called active from +8 up or from −8 down
[9] = viability profiling in RPMI8226 myeloma cells – cell-based, resazurin fluorescence, basal, 24 h, PK04 Diversity Set, profiling panel (AID 1180); conditions: higher = more signal;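 further: RPMI8826 multiple myeloma cell line at 5000 cells per well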
[10] = biological target: E3 ubiquitin-protein ligase XIAP (Homo sapiens) (UniProt P98170); experiment: small molecules binding XIAP protein – biophysical, small-molecule microarray, fluorescence 635 nm, primary screen (AID 1181); conditions: higher = more signal;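 further: score merges 667 nm emission and signal to noise over triplicate slides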
Sequence of E3 ubiquitin-protein ligase XIAP (Homo sapiens) (P98170 whole entry, looked up, the tested form may be a part): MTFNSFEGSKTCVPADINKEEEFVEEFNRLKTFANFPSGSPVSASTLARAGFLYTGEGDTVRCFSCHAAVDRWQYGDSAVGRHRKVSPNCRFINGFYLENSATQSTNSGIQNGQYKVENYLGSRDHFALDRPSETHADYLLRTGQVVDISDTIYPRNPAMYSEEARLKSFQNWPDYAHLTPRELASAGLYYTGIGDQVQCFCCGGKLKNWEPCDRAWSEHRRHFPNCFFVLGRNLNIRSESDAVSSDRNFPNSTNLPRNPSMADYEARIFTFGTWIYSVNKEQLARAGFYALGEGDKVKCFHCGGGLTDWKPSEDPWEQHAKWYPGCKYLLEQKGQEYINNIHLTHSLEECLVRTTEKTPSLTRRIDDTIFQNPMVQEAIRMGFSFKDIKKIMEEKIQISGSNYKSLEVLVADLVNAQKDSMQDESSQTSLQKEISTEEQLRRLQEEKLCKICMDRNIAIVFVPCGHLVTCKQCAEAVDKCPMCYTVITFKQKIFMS

[11] = test system: XIP peptide (Xip251-270) binding; experiment: XIP fragment 251-270 binding compounds – biochemical, small-molecule microarray, fluorescence 635/667 nm, 0.1 µg/mL protein, primary screen (AID 1182); conditions: fluorescent protein binding, 635 nm, higher = more signal, called active from +8 up or from −8 down
XIP peptide (Xip251-270) = experiment: compounds binding XIP fragment 251-270 – biochemical, small-molecule microarray, fluorescence 635/667 nm, 0.5 µg/mL protein, primary screen (AID 1183); conditions: fluorescence 635 nm, higher = more signal
[12] = blood-stage malaria parasite viability loss – strain 3D7, DAPI fluorescence, 100 nL, primary screen (AID 1184);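 further: parasites grown inside human red blood cells in medium with human serum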; conditions: P. falciparum 3D7 growth, 3 d, higher = more signal
[13] = biological target: Homeobox protein Hox-A13 (Mus musculus) (UniProt Q62424); experiment: disruptors of Hoxa13 oligonucleotide interaction – biochemical, fluorescence polarization, labeled oligonucleotide, primary screen (AID 1185); conditions: Hoxa13:DNA binding, 15 min, higher = more signal, called active from +8 up or from −8 down
Sequence of Homeobox protein Hox-A13 (Mus musculus) (Q62424 whole entry, looked up): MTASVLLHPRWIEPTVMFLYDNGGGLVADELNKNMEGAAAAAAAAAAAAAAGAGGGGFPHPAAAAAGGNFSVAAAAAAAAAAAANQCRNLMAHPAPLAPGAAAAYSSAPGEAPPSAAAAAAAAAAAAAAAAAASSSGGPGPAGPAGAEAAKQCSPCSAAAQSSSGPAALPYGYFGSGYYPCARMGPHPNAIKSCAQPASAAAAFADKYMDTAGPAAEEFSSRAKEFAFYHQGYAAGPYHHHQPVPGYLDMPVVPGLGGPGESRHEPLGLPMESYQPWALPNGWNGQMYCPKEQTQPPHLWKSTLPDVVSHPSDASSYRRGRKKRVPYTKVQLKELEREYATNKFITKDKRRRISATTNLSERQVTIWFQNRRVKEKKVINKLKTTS

[14] = blockers of DNA damage checkpoint Chk1 activation – imaging, HeLa, hydroxyurea, phospho-Chk1 antibody, percent positive cells, primary screen (AID 1186); conditions: hydroxyurea-induced phospho-Chk1 immunofluorescence imaging, higher = more signal
[15] = blockers of DNA damage checkpoint Chk1 activation – imaging, HeLa, hydroxyurea, phospho-Chk1 nuclear intensity, primary screen (AID 1187); conditions: hydroxyurea-induced phospho-Chk1 immunofluorescence imaging, higher = more signal

| Compound | z-score [1] | z-score [2] | z-score [3] | composite z-score [4] | z-score [5] | z-score [6] | z-score [7] | z-score [8] | z-score [9] | composite z-score [10] | composite z-score [11] | composite z-score (XIP peptide (Xip251-270)) | z-score [12] | z-score [13] | z-score [14] | z-score [15] |
| --- | --- | --- | --- | --- | --- | --- | --- | --- | --- | --- | --- | --- | --- | --- | --- | --- |
| COC(=O)[C@@]1(Cc2ccc(F)cc2)[C@H]2c3cc(C(=O)N(C)C)n(Cc4ccc(S(C)(=O)=O)cc4)c3C[C@H]2CN1C(=O)c1ccccc1 | -0.304 | 0.571 (inactive) | -0.0532 (inactive) | 0.382 (inactive) | 0.122 (inactive) | 0.325 (inactive) | -0.104 (inactive) | 0.118 (inactive) | -1.04 | -0.102 | 1.46 (inactive) | 0.788 | -0.589 | -4.58 (inactive) | 0.144 (inactive) | 0.0541 (inactive) |
| CCOc1cc(C(O)C2C=CC3C(=O)N(c4ccccc4)C(=O)C3N2Nc2ccccc2)ccc1O (stereo unspecified) | -0.147 | -2.46 (inactive) | -1.07 (inactive) | 0.392 (inactive) | 1.1 (inactive) | 1.16 (inactive) | -0.345 (inactive) | -0.649 (inactive) | -0.0963 | -0.189 | 0.497 (inactive) | 0.221 | -0.033 | -4.03 (inactive) | -0.516 (inactive) | -0.835 (inactive) |
| O=C1O[C@H](c2ccccc2)[C@H](c2ccccc2)N2[C@H]1[C@@H](C(=O)N1CCN(c3ncccn3)CC1)[C@]1(C(=O)Nc3ccc(C#CC4=CCCCC4)cc31)[C@H]2c1ccc(O)cc1 | 1.03 | 0.866 (inactive) | 0.0054 (inactive) | -0.457 (inactive) | 0.902 (inactive) | 2.46 (inactive) | 0.105 (inactive) | 0.557 (inactive) | -0.441 | -0.0559 | 0.28 (inactive) | 0.815 | -0.953 | 2.84 (inactive) | -0.329 (inactive) | -0.513 (inactive) |
| CCC(CC)C(O)C1C=CC2C(=O)N(C)C(=O)C2N1Nc1ccccc1 (stereo unspecified) | -0.138 | -0.692 (inactive) | -0.193 (inactive) | -0.546 (inactive) | 1.12 (inactive) | -0.0874 (inactive) | -0.53 (inactive) | -0.662 (inactive) | 0.257 | 0.661 | 0.544 (inactive) | 0.758 | 0.865 | -3.63 (inactive) | -0.0753 (inactive) | 0.0501 (inactive) |
| COc1ccc(C(=O)Nc2cccc(CN3C(=O)[C@]4(O[C@H](CCO)[C@@H]([Si](C)(C)c5ccc(OC)cc5)[C@@H]4C)c4ccccc43)c2)cc1 | -6.28 | -3.7 (inactive) | -9.11 (active) | 0.255 (inactive) | 1.01 (inactive) | 4.05 (inactive) | 0.127 (inactive) | -0.903 (inactive) | -6.27 | 0.0847 | -0.0488 (inactive) | 0.639 | -2.85 | -2.45 (inactive) | -0.204 (inactive) | -0.881 (inactive) |
| O=C1c2ccccc2[C@](Cc2ccccc2I)(C(=O)NC2CC2)[C@H](c2ccc(CO)cc2)N1Cc1ccccc1 | 0.621 | 0.401 (inactive) | 0.414 (inactive) | 0.159 (inactive) | 0.14 (inactive) | -0.377 (inactive) | -0.0358 (inactive) | 0.0388 (inactive) | 0.535 | -0.0663 | 0.534 (inactive) | 0.63 | -0.35 | -5.1 (inactive) | 0.0675 (inactive) | -0.345 (inactive) |

Source: PubChem BioAssay
